Laboratory results reported in PubChem BioAssay AID1159580 (chemical genetic matrix, 2015).
The whole screen tested about 5,500 compounds, of which about 2,000 (36%) were called active. Inconclusive results (about 18%) are left out. Cut-off read from the data, not from the text of the source: active = normalized growth mostly below about 0.91 (no sharp cut-off); inconclusive = no clear call, values can overlap the other calls; inactive = mostly above about 0.92. This is one part of the list.

Experiment: chemical genetic growth profiling, strain panel (AID 1159580);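 note: tested at 20 µM; growth read once vehicle control cultures reached saturation at 30 °C; 1 = growth at the plate median or of vehicle wells; lower values mean less growth of the strain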
Conditions: S. cerevisiae deletion strains, growth OD

Measured: normalized growth

C=C1C2CC[C@@]3(C)[C@H](c4ccoc4)OC(=O)C[C@]13O[C@H]1CC(=O)C(C)(C)[C@H](C(OC(C)=O)C(=O)OC)[C@@]21C (stereo not given in full)
inactive: locus YAL021C, strain ccr4, stronger effect = lower value 1 | locus YAL026C, strain drs2, stronger effect = lower value 1.03 | locus YAL030W, strain snc1, stronger effect = lower value 1 | locus YBL061C, strain skt5, stronger effect = lower value 1.02 | locus YBR009C, strain hhf1, stronger effect = lower value 1.02 | locus YBR021W, strain FUR4, stronger effect = lower value 0.999 | locus YBR023C, strain chs3, stronger effect = lower value 0.998 | locus YBR171W, strain sec66, stronger effect = lower value 1.02 | locus YBR229C, strain ROT2, stronger effect = lower value 0.994 | locus YBR231C, strain swc5, stronger effect = lower value 1.04 | locus YBR279W, strain paf1, stronger effect = lower value 1.01 | locus YCL011C, strain gbp2, stronger effect = lower value 0.993 | locus YCL016C, strain dcc1, stronger effect = lower value 0.983 | locus YCL029C, strain bik1, stronger effect = lower value 1 | locus YCL069W, strain vba3, stronger effect = lower value 1 | locus YCR088W, strain abp1, stronger effect = lower value 1.01 | locus YDL005C, strain med2, stronger effect = lower value 1.01 | locus YDL035C, strain GPR1, stronger effect = lower value 0.978 | locus YDL040C, strain nat1, stronger effect = lower value 1 | locus YDL074C, strain BRE1, stronger effect = lower value 1.01 | locus YDL101C, strain DUN1, stronger effect = lower value 1.01 | locus YDL185W, strain tfp1, stronger effect = lower value 1.01 | locus YDL192W, strain arf1, stronger effect = lower value 0.998 | locus YDR001C, strain nth1, stronger effect = lower value 1.02 | locus YDR069C, strain doa4, stronger effect = lower value 1.03 | locus YDR101C, strain arx1, stronger effect = lower value 0.978 | locus YDR137W, strain rgp1, stronger effect = lower value 0.872 | locus YDR150W, strain NUM1, stronger effect = lower value 0.985 | locus YDR159W, strain sac3, stronger effect = lower value 1.05 | locus YDR162C, strain NBP2, stronger effect = lower value 0.985 | locus YDR195W, strain ref2 1.02 | locus YDR297W, strain sur2, stronger effect = lower value 1.02 | locus YDR318W, strain mcm21, stronger effect = lower value 1.01 | locus YDR334W, strain swr1, stronger effect = lower value 1.01 | locus YDR335W, strain msn5, stronger effect = lower value 1.01 | locus YDR388W, stronger effect = lower value 1.01 | locus YDR392W, strain spt3, stronger effect = lower value 0.922 | locus YDR502C, strain sam2, stronger effect = lower value 1.02 | locus YEL003W, strain gim4, stronger effect = lower value 1.03 | locus YEL037C, strain rad23, stronger effect = lower value 1.01 | locus YEL061C, strain CIN8 (second series), stronger effect = lower value 1.01 | locus YEL061C, strain CIN8, stronger effect = lower value 0.99 | locus YER015W, strain faa2, stronger effect = lower value 1 | locus YER016W, strain bim1, stronger effect = lower value 1.01 | locus YER110C, stronger effect = lower value 1.01 | locus YER111C, strain swi4, stronger effect = lower value 1.02 | locus YER155C, strain BEM2 (second series), stronger effect = lower value 1.06 | locus YER155C, strain BEM2, stronger effect = lower value 1.02 | locus YER167W, strain BCK2, stronger effect = lower value 1 | locus YFR010W, strain ubp6, stronger effect = lower value 1.04 | locus YGL078C, strain dbp3, stronger effect = lower value 1.01 | locus YGL086W, strain mad1, stronger effect = lower value 0.987 | locus YGL167C, strain pmr1, stronger effect = lower value 1.01 | locus YGL173C, strain kem1, stronger effect = lower value 1.03 | locus YGL227W, strain vid30, stronger effect = lower value 1.01 | locus YGL240W, strain doc1, stronger effect = lower value 1.03 | locus YGL248W, strain PDE1, stronger effect = lower value 1.01 | locus YGL253W, strain hxk2, stronger effect = lower value 0.99 | locus YGR135W, strain pre9, stronger effect = lower value 1.05 | locus YGR252W, strain gcn5, stronger effect = lower value 1.02 | locus YHR013C, strain ard1, stronger effect = lower value 0.983 | locus YHR027C, strain rpn1, stronger effect = lower value 1.02 | locus YHR079C, strain IRE1 (second series), stronger effect = lower value 0.997 | locus YHR094C, strain hxt1, stronger effect = lower value 1.01 | locus YHR129C, strain ARP1, stronger effect = lower value 1.01 | locus YHR142W, strain chs7, stronger effect = lower value 0.977 | locus YHR200W, strain rpn10, stronger effect = lower value 1.01 | locus YIL066C, strain RNR3, stronger effect = lower value 0.976 | locus YIL073C, strain SPO22, stronger effect = lower value 1.01 | locus YIL125W, strain kgd1, stronger effect = lower value 0.994 | locus YIR030C, strain dcg1, stronger effect = lower value 0.997 | locus YJL092W, strain hpr5, stronger effect = lower value 1.02 | locus YJL095W, strain BCK1 (second series), stronger effect = lower value 1.02 | locus YJL095W, strain BCK1, stronger effect = lower value 1.04 | locus YJL115W, strain asf1, stronger effect = lower value 1.01 | locus YJL129C, strain trk1, stronger effect = lower value 1 | locus YJL134W, strain LCB3, stronger effect = lower value 0.998 | locus YJL154C, strain vps35, stronger effect = lower value 1.01 | locus YJL164C, strain tpk1, stronger effect = lower value 0.995 | locus YJL166W, strain qcr8, stronger effect = lower value 1.03 | locus YJL168C, strain set2, stronger effect = lower value 1 | locus YJL187C, strain SWE1 (second series), stronger effect = lower value 1.03 | locus YJL187C, strain SWE1, stronger effect = lower value 1 | locus YKL009W, strain mrt4, stronger effect = lower value 0.983 | locus YKL068W, stronger effect = lower value 1 | locus YKL085W, strain MDH1 (second series), stronger effect = lower value 0.981 | locus YKL085W, strain MDH1, stronger effect = lower value 0.981 | locus YKL160W, strain elf1, stronger effect = lower value 0.976 | locus YKR001C, strain vps1, stronger effect = lower value 0.995 | locus YKR026C, strain gcn3, stronger effect = lower value 1.01 | locus YKR091W, strain srl3, stronger effect = lower value 1 | locus YLL001W, strain dnm1, stronger effect = lower value 0.992 | locus YLL026W, stronger effect = lower value 1 | locus YLL041C, strain sdh2, stronger effect = lower value 1.01 | locus YLR027C, strain aat2, stronger effect = lower value 1.02 | locus YLR039C, strain RIC1, stronger effect = lower value 0.917 | locus YLR058C, strain SHM2, stronger effect = lower value 1.01 | locus YLR102C, strain apc9, stronger effect = lower value 1 | locus YLR221C, strain rsa3, stronger effect = lower value 1.04 | locus YLR258W, strain gsy2, stronger effect = lower value 1.02 | locus YLR262C, strain YPT6 (second series), stronger effect = lower value 0.892 | locus YLR268W, strain sec22, stronger effect = lower value 0.987 | locus YLR320W, strain mms22, stronger effect = lower value 1.03 | locus YLR342W, strain FKS1 (second series), stronger effect = lower value 0.978 | locus YLR342W, strain FKS1, stronger effect = lower value 1 | locus YLR357W, strain rsc2, stronger effect = lower value 1.02 | locus YLR370C, strain arc18, stronger effect = lower value 0.998 | locus YLR371W, strain rom2, stronger effect = lower value 1 | locus YLR384C, strain iki3, stronger effect = lower value 1.03 | locus YLR418C, strain cdc73, stronger effect = lower value 1.01 | locus YML016C, strain PPZ1, stronger effect = lower value 1 | locus YML032C, strain rad52, stronger effect = lower value 1.01 | locus YML120C, strain ndi1, stronger effect = lower value 1.01 | locus YML124C, strain tub3, stronger effect = lower value 1 | locus YMR058W, strain fet3, stronger effect = lower value 1.03 | locus YMR078C, strain ctf18, stronger effect = lower value 1.01 | locus YMR125W, strain sto1, stronger effect = lower value 0.996 | locus YMR129W, stronger effect = lower value 1.01 | locus YMR205C, strain PFK2, stronger effect = lower value 0.992 | locus YMR223W, strain ubp8, stronger effect = lower value 1.01 | locus YMR231W, strain pep5, stronger effect = lower value 1.01 | locus YMR307W, strain GAS1, stronger effect = lower value 0.996 | locus YNL067W, strain RPL9B, stronger effect = lower value 1.03 | locus YNL071W, strain lat1, stronger effect = lower value 0.993 | locus YNL209W, strain ssb2, stronger effect = lower value 0.993 | locus YNL233W, strain BNI4, stronger effect = lower value 1.01 | locus YNL248C, strain rpa49, stronger effect = lower value 1.04 | locus YNL250W, strain rad50, stronger effect = lower value 1.03 | locus YNL271C, strain bni1, stronger effect = lower value 1 | locus YNL298W, strain CLA4, stronger effect = lower value 1.01 | locus YNL307C, strain MCK1, stronger effect = lower value 1.01 | locus YNL322C, strain KRE1 (second series), stronger effect = lower value 1.02 | locus YNR049C, strain mso1, stronger effect = lower value 1.01 | locus YNR052C, strain pop2, stronger effect = lower value 1.02 | locus YOL006C, strain TOP1, stronger effect = lower value 0.972 | locus YOL012C, strain htz1 0.586 | locus YOL147C, strain pex11, stronger effect = lower value 1 | locus YOR001W, strain rrp6, stronger effect = lower value 1.04 | locus YOR061W, strain CKA2, stronger effect = lower value 0.997 | locus YOR069W, strain VPS5, stronger effect = lower value 1 | locus YOR070C, strain gyp1, stronger effect = lower value 1.03 | locus YOR080W, strain dia2, stronger effect = lower value 1.01 | locus YOR083W, strain WHI5, stronger effect = lower value 0.978 | locus YOR106W, strain vam3, stronger effect = lower value 0.958 | locus YOR136W, strain idh2, stronger effect = lower value 0.997 | locus YOR144C, strain elg1, stronger effect = lower value 1 | locus YOR184W, strain ser1, stronger effect = lower value 0.972 | locus YOR265W, strain rbl2, stronger effect = lower value 0.996 | locus YOR270C, strain vph1, stronger effect = lower value 0.904 | locus YOR290C, strain snf2, stronger effect = lower value 0.95 | locus YOR316C, strain cot1, stronger effect = lower value 1 | locus YPL051W, strain arl3, stronger effect = lower value 1.01 | locus YPL078C, strain atp4, stronger effect = lower value 0.958 | locus YPL106C, strain sse1, stronger effect = lower value 1.04 | locus YPL240C, strain hsp82, stronger effect = lower value 1.01 | locus YPR119W, strain clb2, stronger effect = lower value 1.01 | locus YPR141C, strain kar3, stronger effect = lower value 1 | locus YPR163C, strain tif3, stronger effect = lower value 1.01 | locus YPR167C, strain met16, stronger effect = lower value 0.999 | strain wtn01, stronger effect = lower value 0.993
